# Source: PubChem BioAssay AID2796 (The Scripps Research Institute Molecular Screening Center, 2010)
# The campaign covered roughly 320,000 compounds. About 8,000 (2.5%) were called active. This is one part of a sample in which actives are shown more often than they occur. Values without a mark were called inactive. No stated cut-off is given here; in the data, active means activation above about 47%; inactive means the rest.
# Biological target: Aryl hydrocarbon receptor (Homo sapiens) (UniProt P35869)
# Assay: AHR activators, primary screen, cell-based, luminescence, luciferase reporter, human (AID 2796);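 further: 0% = vehicle wells and 100% = reference agonist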
# Details: AHR-responsive luciferase reporter cells, at 5 µM, hits give high values
# Sequence of Aryl hydrocarbon receptor (Homo sapiens) (P35869 whole entry, looked up): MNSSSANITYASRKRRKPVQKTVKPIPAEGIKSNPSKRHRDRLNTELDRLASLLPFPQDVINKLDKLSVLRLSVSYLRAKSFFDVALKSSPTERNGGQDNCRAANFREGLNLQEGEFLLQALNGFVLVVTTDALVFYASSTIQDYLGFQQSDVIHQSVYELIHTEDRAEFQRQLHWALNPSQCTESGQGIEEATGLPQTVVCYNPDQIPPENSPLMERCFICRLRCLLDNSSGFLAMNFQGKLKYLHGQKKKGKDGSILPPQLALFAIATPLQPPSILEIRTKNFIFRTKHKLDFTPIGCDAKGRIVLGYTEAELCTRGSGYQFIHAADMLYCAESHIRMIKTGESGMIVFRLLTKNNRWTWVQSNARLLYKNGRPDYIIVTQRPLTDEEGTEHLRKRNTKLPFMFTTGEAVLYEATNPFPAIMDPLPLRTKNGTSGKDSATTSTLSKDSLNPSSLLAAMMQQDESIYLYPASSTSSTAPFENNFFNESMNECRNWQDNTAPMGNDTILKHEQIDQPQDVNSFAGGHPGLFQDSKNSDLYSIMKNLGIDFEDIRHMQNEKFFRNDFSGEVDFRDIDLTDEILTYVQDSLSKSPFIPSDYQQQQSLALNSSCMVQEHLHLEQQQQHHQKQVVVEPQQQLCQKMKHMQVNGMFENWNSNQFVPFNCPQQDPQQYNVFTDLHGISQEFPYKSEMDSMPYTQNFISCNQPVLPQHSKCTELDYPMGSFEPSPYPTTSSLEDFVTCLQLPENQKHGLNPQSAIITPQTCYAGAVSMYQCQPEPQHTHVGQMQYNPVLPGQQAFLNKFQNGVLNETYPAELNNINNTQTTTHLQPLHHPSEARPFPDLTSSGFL
row,SMILES,activation
1,CCOC(=O)C(O)(c1ccc(N=Cc2ccccc2O)c(C)c1)C(F)(F)F (stereo not given),-2.72%
2,COc1cc2nc(N3CCN(C(=O)[C@@H]4CCCO4)CC3)nc(N)c2cc1OC,5.62%
3,Nc1ccc(C(=O)N/N=C2/CN3CCC2CC3)cc1,3.27%
4,CC1(C)C(c2ccccc2)=NC(c2cccnc2)=[N+]1[O-],1.07%
5,CCOC(=O)CC1=C(C(=O)OCC)C2(C(=O)N1)C(C(=O)OC)=C(N)Oc1ccccc12 (stereo not given),10%
6,CCOC(=O)C1=C(C)OC(N)=C(C(=O)OC)C12C(=O)Nc1ccc(Br)cc12 (stereo not given),57% (active)
7,COC1=CC=C2[C@H]3Cc4ccc(OC)c5c4[C@@]2(CCN3C)C1O5 (stereo not given in full),-1.46%
8,c1ccc(CCN2CCC3(CC2)OCCO3)cc1,-0.2%
9,N[C@@H](Cc1c[nH]c2ccccc12)c1nnc(SCc2c(F)cccc2Cl)o1,60.4% (active)
10,COc1ccc(NC(=O)c2cn(CCC#N)nc2-c2ccc([N+](=O)[O-])cc2)cc1,0%
11,O=C(NC(c1ccc(Cl)cc1)P(=O)(Oc1ccccc1)Oc1ccccc1)OCc1ccccc1 (stereo not given),1.2%
12,COc1c(O)ccc2c1-c1c3c(cc4c1C(C2)N(C)CC4)OCO3 (stereo not given),4.84%
13,COC(=O)CN1C(=O)C2(C(C(=O)OC)=C(N)Oc3ccccc32)C2=C1CC(C)(C)CC2=O (stereo not given),2.04%
14,CN(C)CCN(CC1CCCN(Cc2ccccc2F)C1)C(=O)Cc1ccc(F)c(F)c1 (stereo not given),-0.87%
15,COc1ccc2c(c1O)-c1cccc3c1[C@@H](C2)N(C)CC3,64.4% (active)
